Common to all, as to experiment: NCI-60 one-dose screen, 48 h (100 = growth as untreated, 0 = no growth, -100 = all killed)
Details in all cases: 10 µM unless noted

The subject of assay [1] is DU-145 prostate.
Assay [2] concerns K-562 leukemia.
Assay [3] deals with MALME-3M melanoma.
For assay [4], the system named is MDA-MB-231 breast.
Assay [5] concerns RXF 393 renal.
In assay [6] the test system is SF-268 CNS.
Assay [7] relates to SF-295 CNS.
Assay [8] has as its system SF-539 CNS.
In assay [9] the test system is UACC-257 melanoma.
The subject of assay [10] is M14 melanoma.

Values joined by “and” are separate entries in the source; they are usually repeats but may differ in a detail not shown here. Equal values may be shown once. Compounds without any hit were thinned out: in the full panel of roughly 83,000, 20% have a hit.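 In brief: 96-well plates, 48 h treatment, single concentration, percent growth endpoint.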 Active and inactive are the calls of the source. The calls were made as follows: active = growth percent below 10; inactive = the rest.

The values below come from PubChem BioAssay (NCI).

For the compound `CC(=O)Oc1ccc(C2(c3ccc(OC(C)=O)cc3)C(=O)Nc3ccccc32)cc1`, the growth in assay [1] is 89% (inactive) and 89.9% (inactive); in [2] it was 78.9% (inactive) and 93.8% (inactive); in assay [3], 128% (inactive) and 97.8% (inactive); in assay [4] it was 95.4% (inactive) and 87.4% (inactive); in [5], 66.4% (inactive) and 76.9% (inactive); in [6] it was 96.7% (inactive) and 100% (inactive). For the same compound, the growth in assay [7] is 71.8% (inactive) and 86.3% (inactive); in [8], 97.2% (inactive) and 92.2% (inactive); in assay [9], 110% (inactive) and 114% (inactive); in assay [10], 112% (inactive) and 99.4% (inactive).
For the compound `Cc1cnc(N)s1`, the growth in assay [1] was 106% (inactive); in assay [2], 92.9% (inactive); in [3], 98.1% (inactive); in assay [4] it was 91.6% (inactive); in [5], 105% (inactive); in [6], 93.8% (inactive). Besides, the growth is 98.3% (inactive) in [7], 103% (inactive) in assay [8], 84.4% (inactive) in assay [9] and 91.9% (inactive) in [10].
Take `Cc1cc(NC(=O)NC(=O)c2ccccc2N(C)C)ccc1Oc1ncc(Br)cn1`: the growth in assay [1] is -3.51% (active) and 20.7% (inactive); in [2], 0.98% (active) and 20.3% (inactive); in assay [3], 24.6% (inactive) and 55.2% (inactive); in [4], 9.21% (active) and 34.1% (inactive); in assay [5], 30.2% (inactive) and -1.61% (active); in assay [6], 44.8% (inactive) and 63.6% (inactive). Also, the growth in assay [7] is 35.1% (inactive) and 36.1% (inactive); in assay [8], -8.43% (active) and -14.3% (active); in assay [9], 26% (inactive) and 73.5% (inactive); in assay [10], 22.8% (inactive) and 17.1% (inactive).
Consider `O=C1C=CC(=O)N1Cc1ccco1`, for which the growth is 4.25% (active) in assay [1]; 94.1% (inactive) in assay [2]; 94.5% (inactive) in assay [3]; 84% (inactive) in assay [4]; 68.6% (inactive) in assay [5]; 89.7% (inactive) in assay [6]. Besides, the growth in [7] is 72.2% (inactive); in assay [8], 108% (inactive); in assay [9], 104% (inactive); in assay [10], 85.3% (inactive).
`Cc1ccc(S(=O)(=O)n2ccnc2)cc1`: the growth is 120% (inactive) in assay [1]; 123% (inactive) in [2]; 107% (inactive) in [3]; 98.9% (inactive) in assay [4]; 96.2% (inactive) in assay [5]; 104% (inactive) in assay [6]. Besides, the growth in [7] was 102% (inactive); in assay [8], 96.7% (inactive); in assay [9], 91.5% (inactive); in assay [10], 104% (inactive).
Take `COc1cc(NCCCCCNC(C)C)c2ncccc2c1`: the growth is 111% (inactive) in [1]; 91.1% (inactive) and 104% (inactive) in assay [2]; 99.6% (inactive) and 125% (inactive) in assay [3]; 89% (inactive) and 93.1% (inactive) in assay [4]; 90.9% (inactive) and 92.6% (inactive) in assay [5]; 93.5% (inactive) in assay [6]. Besides, the growth in [7] is 104% (inactive) and 102% (inactive); in [8], 91.9% (inactive) and 78.1% (inactive); in [9] it was 113% (inactive) and 80.2% (inactive); in assay [10], 96.9% (inactive) and 90.2% (inactive).
For `Cc1ccc2cccc([N+](=O)[O-])c2n1`, the growth in [1] was 116% (inactive) and 109% (inactive); in [2], 91% (inactive) and 88.7% (inactive); in assay [3], 99.1% (inactive) and 108% (inactive); in assay [4], 107% (inactive) and 104% (inactive); in assay [5], 119% (inactive) and 110% (inactive); in assay [6], 103% (inactive). Further, the growth is 108% (inactive) and 110% (inactive) in assay [7]; 105% (inactive) and 103% (inactive) in [8]; 102% (inactive) and 107% (inactive) in assay [9]; 121% (inactive) and 97.9% (inactive) in assay [10].
Regarding `CCCCCCC(C)CC1=C(O)c2ccccc2C(=O)C1=O` (stereo not given), the growth was 45.2% (inactive) in [1]; 31.1% (inactive) in [2]; 54.9% (inactive) in [3]; 66.2% (inactive) in assay [4]; 60% (inactive) in assay [5]; 53.2% (inactive) in [6]. Besides, the growth is 35.4% (inactive) in assay [7], 34% (inactive) in assay [8], 38.2% (inactive) in assay [9] and 44.1% (inactive) in [10].
As for `CC(=O)c1cc2ccccc2o1`, the growth is 112% (inactive) in assay [1]; 97.9% (inactive) in assay [2]; 107% (inactive) in assay [3]; 99.9% (inactive) in assay [4]; 119% (inactive) in assay [5]; 106% (inactive) in [6]. In addition, the growth is 103% (inactive) in assay [7], 89% (inactive) in assay [8], 114% (inactive) in [9] and 99.5% (inactive) in assay [10].
Take `C=CCN1C(=O)c2ccccc2C1=O`: the growth is 107% (inactive) in assay [1]; 106% (inactive) in assay [2]; 120% (inactive) in assay [3]; 106% (inactive) in assay [4]; 104% (inactive) in assay [5]; 106% (inactive) in assay [6]. Further, the growth in assay [7] is 109% (inactive); in assay [8] it was 95.3% (inactive); in assay [9], 102% (inactive); in assay [10], 99.9% (inactive).
Consider `CN1C2C=CC(=O)C1C1C(=O)N(c3ccccc3)C(=O)C12` (stereo not given), for which the growth in assay [1] was 37.3% (inactive); in assay [2], 40.8% (inactive); in assay [3], 82.5% (inactive); in assay [4] it was 93.9% (inactive); in [5], 59.1% (inactive); in [6] it was 74.1% (inactive). The growth in assay [7] is 99% (inactive); in assay [8], 66.5% (inactive); in [9] it was 81.8% (inactive); in assay [10] it was 105% (inactive).
Take `CC1(C)OC(=O)C(=Cc2ccc(C#N)cc2)C(=O)O1`: the growth is 109% (inactive) and 107% (inactive) in assay [1]; 101% (inactive) and 96.7% (inactive) in [2]; 110% (inactive) and 99.3% (inactive) in assay [3]; 113% (inactive) and 123% (inactive) in assay [4]; 102% (inactive) in [5]; 104% (inactive) and 102% (inactive) in assay [6]. For the same compound, the growth in assay [7] was 103% (inactive) and 97.7% (inactive); in [8] it was 111% (inactive) and 105% (inactive); in assay [9], 72.2% (inactive) and 96.3% (inactive); in [10], 106% (inactive) and 105% (inactive).
Regarding `COc1cc(C2c3cc4c(cc3C(OC(=O)C[n+]3ccccc3)C3COC(=O)C23)OCO4)cc(OC)c1OC` (stereo not given), the growth in [1] was -40.1% (active); in [2] it was 6.79% (active); in assay [3], 59% (inactive); in [4], -2.88% (active); in assay [5] it was 41.1% (inactive); in assay [6] it was 8.83% (active). Also, the growth in [7] was 1.14% (active); in assay [8] it was -9.3% (active); in assay [9], 55.1% (inactive); in assay [10] it was 7.72% (active).
With `CC(=O)Nc1ccc2oc(=O)ccc2c1`, the growth in assay [1] is 100% (inactive); in assay [2], 64.9% (inactive); in assay [3], 110% (inactive); in assay [4], 94.6% (inactive); in assay [5] it was 103% (inactive); in assay [6] it was 114% (inactive). For the same compound, the growth in [7] was 108% (inactive); in assay [8], 99.1% (inactive); in assay [9], 104% (inactive); in [10], 100% (inactive).
`COC(=O)c1nc(N)nc(C(=O)OC)c1C(=O)c1ccc(F)cc1`: the growth in [1] is 111% (inactive); in assay [2], 109% (inactive); in assay [3] it was 104% (inactive); in assay [4], 103% (inactive); in assay [5], 104% (inactive); in assay [6], 103% (inactive). Also, the growth in [7] is 101% (inactive); in assay [8] it was 103% (inactive); in assay [9], 110% (inactive); in assay [10], 108% (inactive).
Take `O=c1[nH]c(=O)c2[nH]c(=O)[nH]c2[nH]1`: the growth in [1] is 107% (inactive); in assay [2], 135% (inactive); in [3] it was 93.2% (inactive); in assay [4], 101% (inactive); in [5] it was 84.6% (inactive); in [6], 103% (inactive). The growth was 98.3% (inactive) in assay [7], 97.7% (inactive) in assay [8], 107% (inactive) in assay [9] and 91.5% (inactive) in assay [10].
For the compound `COCCCNC1=C(C#N)C(=O)NC(c2cccs2)S1` (stereo not given), the growth in assay [1] was 107% (inactive); in assay [2], 153% (inactive); in assay [3], 104% (inactive); in assay [4], 106% (inactive); in assay [5] it was 96.9% (inactive); in assay [6], 104% (inactive). The growth is 96.4% (inactive) in assay [7], 85.2% (inactive) in assay [8], 111% (inactive) in assay [9] and 110% (inactive) in assay [10].
With `COc1ccc(/C=N/Nc2nc3ccccc3s2)cc1`, the growth in [1] is 105% (inactive); in assay [2] it was 93.2% (inactive); in [3], 44.2% (inactive); in assay [4], 86% (inactive); in [5], 97.5% (inactive); in assay [6], 106% (inactive). Besides, the growth in assay [7] was 97.1% (inactive); in assay [8], 94% (inactive); in [9], 103% (inactive); in assay [10], 87.7% (inactive).
Turning to `CC(C)(C)OC(=O)NCCc1ccc(N)cc1`, the growth in assay [1] is 103% (inactive); in assay [2] it was 101% (inactive); in assay [3] it was 95.8% (inactive); in [4] it was 85.6% (inactive); in [5], 115% (inactive); in assay [6], 96.3% (inactive). For the same compound, the growth in assay [7] was 99.2% (inactive); in assay [8], 107% (inactive); in assay [9], 98.2% (inactive); in assay [10], 104% (inactive).
As to `O=C(Nc1ccccc1)OCC(CN1CCCCC1)OC(=O)Nc1ccccc1` (stereo not given), the growth is 107% (inactive) in [1]; 89% (inactive) in [2]; 90.8% (inactive) and 109% (inactive) in assay [3]; 30.7% (inactive) and 79.2% (inactive) in [4]; 60% (inactive) and 86.8% (inactive) in [5]; 79.2% (inactive) and 94.7% (inactive) in [6]. For the same compound, the growth is 96.5% (inactive) and 97.9% (inactive) in assay [7]; 87.5% (inactive) and 96.2% (inactive) in assay [8]; 93.7% (inactive) and 93.2% (inactive) in assay [9]; 86.6% (inactive) and 108% (inactive) in assay [10].
As for `COc1ccc(/C=N/NC(N)=S)cc1`, the growth in assay [1] was 110% (inactive); in assay [2] it was 106% (inactive); in assay [3] it was 94.4% (inactive); in assay [4], 101% (inactive); in assay [5] it was 95.8% (inactive); in assay [6], 104% (inactive). The growth is 106% (inactive) in [7], 103% (inactive) in assay [8], 102% (inactive) in assay [9] and 96.3% (inactive) in assay [10].
As to `Cc1cc(Cl)nc(Nc2ccccc2)n1`, the growth in assay [1] was 107% (inactive); in assay [2], 79.9% (inactive); in [3] it was 101% (inactive); in [4], 105% (inactive); in [5] it was 96.3% (inactive); in assay [6] it was 99.1% (inactive). Moreover, the growth in [7] is 91.8% (inactive); in assay [8] it was 96.6% (inactive); in assay [9], 106% (inactive); in assay [10], 97.6% (inactive).
On to `CC(=O)Oc1cc(C)c(OC(C)=O)c(C)c1C`, for which the growth was 105% (inactive) in assay [1]; 90.9% (inactive) in assay [2]; 91.4% (inactive) in [3]; 91.4% (inactive) in [4]; 125% (inactive) in assay [5]; 107% (inactive) in assay [6]. Also, the growth was 107% (inactive) in [7], 101% (inactive) in assay [8], 105% (inactive) in assay [9] and 112% (inactive) in assay [10].
